A selection: hits, their analogues and other compounds. The true share with any hit is near 0.74%.
Furin inhibitor: human furin inhibitors, primary screen, biochemical, fluorescence intensity; inhibition, % at 20 µM or 30 µM; 220,000 tested, 0.061% active; purified furin, fluorogenic substrate cleavage; P09958; in the data active = inhibition above about 25%
Target sequence (P09958 108-714 limits assumed): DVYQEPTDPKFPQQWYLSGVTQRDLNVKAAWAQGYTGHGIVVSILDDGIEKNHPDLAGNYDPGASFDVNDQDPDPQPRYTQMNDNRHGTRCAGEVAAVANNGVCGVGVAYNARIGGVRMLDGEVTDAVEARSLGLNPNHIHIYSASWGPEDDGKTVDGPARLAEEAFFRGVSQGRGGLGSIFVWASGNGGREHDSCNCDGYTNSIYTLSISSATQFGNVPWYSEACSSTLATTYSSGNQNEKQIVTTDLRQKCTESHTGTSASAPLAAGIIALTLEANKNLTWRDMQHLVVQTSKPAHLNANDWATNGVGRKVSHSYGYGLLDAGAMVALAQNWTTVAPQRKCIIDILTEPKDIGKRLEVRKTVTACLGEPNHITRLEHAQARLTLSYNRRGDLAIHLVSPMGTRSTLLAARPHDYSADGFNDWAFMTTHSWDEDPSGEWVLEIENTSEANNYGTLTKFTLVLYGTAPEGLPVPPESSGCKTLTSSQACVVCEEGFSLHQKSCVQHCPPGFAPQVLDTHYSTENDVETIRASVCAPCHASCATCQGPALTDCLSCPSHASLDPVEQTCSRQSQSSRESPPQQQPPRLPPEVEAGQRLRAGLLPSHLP
pCIP destab: p/CIP-EGFP fusion destabilizers, primary screen, fluorescence, F442A cells | 290,000 tested, 0.01% active | 16 h | decrease of EGFP signal, % at 10 µM | AID 1984, 2009;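 active = EGFP signal decrease of at least 30% at 10 µM or well 3 SD below plate mean, unless failing retest; inactive = the rest, including hits failing retest or dose response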
Tb hexokinase: Trypanosoma brucei hexokinase 1 inhibitors, primary screen, biochemical, G6PDH-coupled NADH absorbance, MLSCN library | recombinant TbHK1, G6PDH-coupled NADH A340 | inhibition, % at 10 µM | 220,000 tested, 0.11% active | AID 1430, 2008;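 active = inhibition of 50% or more in the single-dose primary screen; inactive = inhibition below 50%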
Redox H2O2 prof: compounds producing H2O2 with reducing agent – biochemical, NIH compound library profiling, artefact control for MLSCN library redox annotation, primary screen; DTT-dependent redox cycling H2O2, phenol red/HRP absorbance; 100% = 100 µM peroxide control, 0% = buffer; activation, % at 10 µM; 200,000 tested, 0.03% active; AID 878, 2007;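 active = activation of at least 50% relative to the plate's high and low controls in the primary single-dose screen; inactive = activation below 50%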;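 note: compound incubated with DTT at 0.8 mM final as the reducing agent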
p97 ATPase inh: inhibitors of human p97 ATPase, primary screen, biochemical; 220,000 tested, 0.42% active; AID 1481, 2009; recombinant p97 ATPase, Kinase-Glo ATP luminescence, 3 h; inhibition, % at 8 µM; Transitional endoplasmic reticulum ATPase (Homo sapiens), P55072; in the data active = inhibition above about 15%
Efa HMGR inh: inhibitors of E. faecalis class II HMGR, primary screen, biochemical, Enterococcus faecalis; inhibition, % at 10 µM; HMG-CoA reductase (Enterococcus faecalis, mvaE); purified E. faecalis HMGR, NADPH absorbance 340 nm kinetic; 190,000 tested, 0.41% active;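 active = inhibition above a set limit, the median over all tested compounds plus 3 SD, cut at about 9.5% in these data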;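 note: enzyme runs in reverse so mevalonate oxidation gives rising NADPH absorbance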
p97 inh conf: p97 ATPase inhibitors, retest, confirmation, biochemical. recombinant p97 ATPase, Kinase-Glo ATP luminescence. 760 tested, 44% active. inhibition, % at 8 µM. shares compounds with p97 ATPase inh. AID 1517, 2009;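 active = percent inhibition of p97 ATPase above a set limit, the primary screen's mean plus 3 SD, cut at about 15% in these data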
A number is an active result; – = inactive; · = no result shown.

SMILES	Furin inhibitor	pCIP destab	Tb hexokinase	Redox H2O2 prof	p97 ATPase inh	Efa HMGR inh	p97 inh conf
O=C(C[n+]1cnn(CC(=O)c2ccc(Cl)cc2Cl)c1)c1ccc([N+](=O)[O-])cc1	–	–	–	–	16.8	–	–
CN(C(=S)Nc1cccnc1)c1ccc(O)cc1	–	–	–	–	18	–	–
COc1cc(/C=N/NC(=O)c2cc(-c3ccco3)nc3ccccc23)cc(OC)c1O	–	–	–	·	16.2	·	–
C=CCS(=O)(=O)N1CCCC(Cc2ccccc2C)(C(=O)OCC)C1 (stereo not drawn)	·	–	·	·	·	·	·
O=c1cc2oc3cc(O)c(O)cc3c(-c3ccccc3O)c-2cc1O	–	–	–	·	29.4	·	35.5
Cc1noc(C)c1S(=O)(=O)N1CCC(C(=O)NCCCN2CC(C)CC(C)C2)CC1 (stereo not drawn)	–	–	–	–	–	–	·
Cc1ccccc1C(=O)NC(=S)Nc1ccccc1C(=O)O	–	–	–	–	–	–	·
C[C@H](N)c1nnc(SCC(N)=O)o1	–	–	–	·	–	·	·
CC(C)(C)CN1CCN(Cc2c[nH]c3ccccc23)CC1CCO (stereo not drawn)	·	–	·	·	·	·	·
Cc1ccc(C(=O)OCC(=O)NC2CCCCC2)o1	·	–	·	·	·	·	·
Cc1cccc(NC(=O)C2C(c3ccccc3)C2(Cl)Cl)c1 (stereo not drawn)	–	–	–	–	19	–	37
CCOC(=O)c1c(N2C(=O)C=CC2=O)sc(C)c1C	–	–	–	–	15.2	–	–
COc1ccc(CCn2c(N)c(C(=O)NCc3ccco3)c3nc4ccccc4nc32)cc1OC	–	–	–	–	–	–	·
Cc1sc2ncn(CC(=O)N3CCC(C(N)=O)CC3)c(=O)c2c1S(=O)(=O)N1CCOCC1	·	–	·	·	·	·	·
COc1ccc(OC)c(-n2c(=S)[nH]c3cc(C(=O)N4CCN(c5ccccc5)CC4)ccc3c2=O)c1	–	–	–	–	–	–	·
COc1ccc(N(CC(=O)NCCSCc2ccccc2C)S(=O)(=O)c2ccccc2)cc1	·	–	·	·	·	·	·
N=c1sc2ccccc2n1-c1ccccc1	–	–	–	–	–	–	·
COC(=O)c1ccccc1NC(=S)NC(=O)c1ccccc1	–	–	–	–	25.6	–	21.1
O=C(NCCN1CCCOC1=O)C(=O)NCCN1CCCOC1=O	–	–	–	·	–	·	·
Cc1[nH]n(-c2ccccc2)c(=O)c1C(c1cccc([N+](=O)[O-])c1O)c1c(C)[nH]n(-c2ccccc2)c1=O	–	–	–	–	24	–	–
Cn1cccc1CC(=O)NNC(=O)Nc1ccc(Cl)cc1	–	–	–	–	19	–	–
CC(=O)c1ccc(S(=O)(=O)NCCc2cn3ccc(C)cc3n2)cc1	·	–	·	·	·	·	·
Cn1cccc1/C=C1\SC(=Nc2cccc(O)c2)NC1=O	–	–	–	·	15.7	·	–
COc1ccc(OC)c2sc(NC(=O)CCS(=O)(=O)c3ccccc3)nc12	–	·	–	–	19	·	25
COc1cccc2cc(C(=O)NCc3ccccc3Cl)c(=O)oc12	·	–	·	·	·	·	·
SMILES	Furin inhibitor	pCIP destab	Tb hexokinase	Redox H2O2 prof	p97 ATPase inh	Efa HMGR inh	p97 inh conf
Cc1nn(-c2cccc(Cl)c2)c2c1C(c1ccncc1)C(C#N)=C(N)O2 (stereo not drawn)	–	–	–	–	–	–	·
CC(=O)c1ccc(N(C(=O)CNC(=O)c2ccco2)C(C(=O)NC2CCCC2)c2cccnc2)cc1 (stereo not drawn)	·	–	·	·	·	·	·
CN1CCN(c2nc3ccccc3nc2C(C#N)S(=O)(=O)c2ccccc2)CC1 (stereo not drawn)	–	–	–	·	–	·	·
CCOc1ccccc1N(C)C(=O)c1sc2ncn(CC(=O)N3CCCCC3C)c(=O)c2c1C (stereo not drawn)	·	–	·	·	·	·	·
CCc1cccc(NC(=O)C2CCCN(S(=O)(=O)c3c(C)[nH]c(=O)[nH]c3=O)C2)c1 (stereo not drawn)	–	–	–	–	23.3	–	–
COc1ccc2[nH]cc(C(=O)CCl)c2c1	–	–	–	·	42	·	46
CCOC(=O)c1nn(-c2ccccc2)c(C)c1C(C)=O	–	–	–	–	–	–	·
